In PubChem BioAssay (NCATS):
Values joined by “and” are separate entries in the source; they are usually repeats but may differ in a detail not shown here. Identical values can stand only once. Results filed as inconclusive are left out. Values without a mark were called inactive. Calls follow the shape of the dose curve; as a rule, active = well fitted curve in the direction sought with a large enough effect; inconclusive = small, poorly fitted or top-dose-only effect, or another doubt; inactive = no such curve, though single readings can be large or run the other way.

Test: qHTS Assay for Identifying Gametocytocidal Compounds (AID 743244);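 also: actives lower the fluorescent signal which means gametocytes are killed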
Details: P. falciparum 3D7 stage III-V gametocytes, alamarBlue, 72 h; max response: stronger effect = lower value
Method in brief: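 Stage III–V gametocytes of P. falciparum 3D7 were seeded at 20,000 cells/well onto pre-dispensed compounds. After 72 h, 37 °C, 5% CO2, alamarBlue was added for another 24 h.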
% is scaled to controls: 0 for no effect and ±100 for the full control effect.

Compound	max response
CCOC(=O)OC(C)OC1=C(C(=O)Nc2ccccn2)N(C)S(=O)(=O)c2ccccc21 (stereo not drawn)	-4.24%
C#C[C@]1(O)CC[C@H]2[C@@H]3CCC4=CC(=O)CC[C@@H]4[C@H]3CC[C@@]21C	8.68%
CC(=O)[C@H]1CC[C@H]2[C@@H]3C[C@H](C)C4=CC(=O)CC[C@]4(C)[C@H]3[C@@H](O)C[C@]12C	9.78%
Nc1nc2ncc(CNc3ccc(C(=O)N[C@@H](CCC(=O)O)C(=O)O)cc3)nc2c(=O)[nH]1	17.9%
CC(=O)OCC(=O)[C@@]1(O)[C@H](C)C[C@H]2[C@@H]3CCC4=CC(=O)C=C[C@]4(C)[C@@]3(F)[C@@H](O)C[C@@]21C	9.89% and -3.15%
CCCC(=O)O[C@]1(C(=O)CO)CC[C@H]2[C@@H]3CCC4=CC(=O)CC[C@]4(C)[C@H]3[C@@H](O)C[C@@]21C	1.99%
CCN(CC)CCOC(=O)C(c1ccccc1)C1CCCCC1 (stereo not drawn)	15%
COc1c2occc2c(OC)c2c(=O)cc(C)oc12	22.1%
CC(=O)OCC(=O)[C@@]12N=C(C)O[C@@H]1C[C@H]1[C@@H]3CCC4=CC(=O)C=C[C@]4(C)[C@H]3[C@@H](O)C[C@@]12C	-5.59%
COc1cccc(OC)c1C(=O)N[C@@H]1C(=O)N2[C@@H]1SC(C)(C)[C@@H]2C(=O)O	-0.927%
CCOC(=O)c1cccc(N)c1	-5.91%
C[C@]12CCC(=O)C=C1[C@@H]1C[C@@H]1[C@H]1[C@@H]3[C@@H]4C[C@@H]4[C@@]4(CCC(=O)O4)[C@@]3(C)CC[C@@H]12	5.27%
CCOC(=O)/C=C(C)/C=C/C=C(C)/C=C/c1c(C)cc(OC)c(C)c1C	14.1%
CCCCC1=NC2(CCCC2)C(=O)N1Cc1ccc(-c2ccccc2-c2nn[nH]n2)cc1	1.29%
CCN(CCCCOC(=O)c1ccc(OC)c(OC)c1)C(C)Cc1ccc(OC)cc1 (stereo not drawn)	14.8%
CN1C(CCl)Nc2cc(Cl)c(S(N)(=O)=O)cc2S1(=O)=O (stereo not drawn)	12.5%
Cc1onc(-c2c(Cl)cccc2Cl)c1C(=O)N[C@@H]1C(=O)N2[C@@H]1SC(C)(C)[C@@H]2C(=O)O	-15.6%

Compound	max response
CN=C(NC#N)NCCSCc1csc(N=C(N)N)n1	5.67%
CC1(C)O[C@@H]2C[C@H]3[C@@H]4C[C@H](F)C5=CC(=O)CC[C@]5(C)[C@H]4[C@@H](O)C[C@]3(C)[C@]2(C(=O)CO)O1	1.24%
NC[C@H]1O[C@H](O[C@H]2[C@H](O[C@@H]3O[C@H](CO)[C@@H](O)[C@H]3O)C(O)[C@H](N)C[C@@H]2N)[C@H](N)[C@@H](O)[C@@H]1O (stereo partly drawn)	0.613%
CN(C/C=C/c1ccccc1)Cc1cccc2ccccc12	6.22%
O=S1(=O)c2cccc3cccc(c23)N1CCCN1CCN(c2ccc(F)cc2)CC1	13.8%
CCN(CC)C(=O)/C(C#N)=C/c1cc(O)c(O)c([N+](=O)[O-])c1	-6.8%
O=C(N/N=C/c1ccccc1O)c1ccncc1	-7.05%
Oc1cc(O)c2c(c1)O[C@H](c1ccc(O)c(O)c1)[C@H](O)C2	2.48%
CC(=O)Oc1ccc(C(=C2CCCCC2)c2ccc(OC(C)=O)cc2)cc1	9.87%
COC(=O)[C@@H]1CC2=CC(=O)CC[C@]2(C)[C@@]23O[C@@H]2C[C@@]2(C)[C@@H](CC[C@@]24CCC(=O)O4)[C@H]13	1.84%
CNC(=O)CN(CCN(CCN(CC(=O)[O-])CC(=O)NC)CC(=O)[O-])CC(=O)[O-].O.[Gd+3]	14.6% and -8.14%
CCOc1ccc(NC(=O)CC(C)O)cc1 (stereo not drawn)	-2.08%
C[C@]12CCC(=O)C=C1CC[C@H]1[C@@H]3CC[C@](O)(C(=O)CO)[C@@]3(C)C[C@H](O)[C@@]12F	15.9% and -1.69%
Nc1ccc(/C=C/c2ccc(N)cc2S(=O)(=O)O)c(S(=O)(=O)O)c1	1.42%
NCCc1ccn[nH]1	5.14%
COCc1c(C(C)C)nc(C(C)C)c(/C=C/[C@@H](O)C[C@@H](O)CC(=O)O)c1-c1ccc(F)cc1	-6.56%
